# Data: PubChem BioAssay (Tox21)
# Inconclusive results are not listed. Where a call stands in place of a potency, no number is given. The source made the active and inactive calls. Calls come from the whole dose curve.
# Assay: qHTS assay for small molecule disruptors of the mitochondrial membrane potential - cell viability (AID 720634);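 note: human HepG2 liver cancer cells; nearly all actives have a fitted effect of over 20% in size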
# Details: HepG2 viability, ATP luminescence (CellTiter-Glo), 1 h; series mostly up to 83.2 µM
# Excerpt: U.S. Tox21 Program National Center for Advancing Translational Sciences [NCATS] NIH Chemical Genomics Center [NCGC] U.S. Environmental Protection Agency [EPA] National Institutes of Environmental Health Sciences [NIEHS] National Toxicology Program [NTP] U.S. Food and Drug Administration [FDA] Tox21 Assay Overview: Mitochondrial membrane potential (MMP), one of the parameters for mitochondrial function, is generated by mitochondrial electron transport chain that creates an electrochemical gradient by a series of redox reactions. This gradient drives the synthesis of ATP, a crucial molecule for various cellular processes. Measuring MMP in living cells is commonly used to assess the effect of chemicals on mitochondrial function; decreases in MMP can be detected using lipophilic cationic fluorescent dyes. […] The dye accumulates in the mitochondria of healthy cells as aggregates, with red fluorescence. The mitochondrial potential decreases and the dye could not accumulate in the mitochondria and remains in the cytoplasm in monomers, with green fluorescence. In addition to the mitochondrial potential assay, these cells were also used to test the cytotoxicity by determining the cell viability in the culture based on the quantitation of ATP present. The cytotoxicity was measured in the same assay well of MMP assay.
# Tox21 Assay Protocol Summary: 2,000 HepG2 cells in 5 uL/well were dispensed into black, clear-bottom 1536-well plates using a Multidrop Combi (Thermo Scientific) dispenser. The assay plates were incubated for an overnight at 37 C to allow cells to attach to the wells, followed by the transfer of 23 nL compound or DMSO vehicle by a pin tool (Kalypsys). The plates were incubated for 1 hr at 37 C and 5% CO2, followed by the addition of 5 uL of 2X m-MPI dye into each well using Flying Reagent Dispenser (Aurora Discovery) and then CellTiter-Glo reagent was added at 4 uL/well and incubated 30 min at room temperature. Then luminescence intensity was quantified on a ViewLux CCD-based plate reader.
row,SMILES,Potency
1,CCOC(=O)[C@H](CCc1ccccc1)N[C@H]1CCc2ccccc2N(CC(=O)O)C1=O,inactive
2,C=CC[N+]1([C@H]2C[C@H]3[C@@H]4CC[C@H]5C[C@H](OC(C)=O)[C@@H](N6CCCCC6)C[C@]5(C)[C@H]4CC[C@]3(C)[C@H]2OC(=O)CC)CCCCC1,inactive
3,CC(=O)c1ccc2c(c1)[C@H](NC(=O)c1ccc(F)cc1)[C@@H](O)C(C)(C)O2,inactive
4,CC(Cc1cccc(C(F)(F)F)c1)NCCOC(=O)c1ccccc1 (stereo not given),inactive
5,Cc1c(Cn2ccnc2)c2ccccc2n1CCC(=O)O,inactive
6,NC(N)=N/N=C/c1c(Cl)cccc1Cl,inactive
7,CN(C)CCCOc1nn(Cc2ccccc2)c2ccccc12,inactive
8,NCCCN(CCO)CCO,inactive
9,CCC(=O)OC(C)(C)C1CC=C(C)CC1 (stereo not given),inactive
10,CCc1nn(C2CCCCC2)c2cc(C3(C#N)CCC(C(=O)O)CC3)ccc12 (stereo not given),inactive
11,COc1ccc([C@@H]2Sc3ccccc3N(CCN(C)C)C(=O)[C@@H]2OC(C)=O)cc1,inactive
12,CC(C)(C)c1cc(CO)cc(C(C)(C)C)c1O,inactive
13,CC(C)=CCCC(C)CC=O (stereo not given),inactive
14,CC[C@H](C)[C@@H](C(=O)O)n1sc2ccccc2c1=O,inactive
15,CCCCOC(O)CC (stereo not given),inactive
16,CC1CCc2cc(F)cc3c(=O)c(C(=O)O)cn1c23 (stereo not given),inactive
17,CC(=O)/C=C/C1C(C)=CCCC1(C)C (stereo not given),inactive
18,O=C(O)C(c1ccc(Cl)cc1)c1ccc(Cl)cc1,inactive
19,CC(=O)O[C@H]1C[C@@H]2CC[C@@H]3[C@H](CC[C@@]4(C)[C@H]3C[C@H]([N+]3(C)CCCCC3)[C@@H]4OC(C)=O)[C@@]2(C)C[C@@H]1N1CCCCC1,inactive
20,CCCCCCCCCCCCCCCBr,inactive

row,SMILES,Potency
1,CCCCOc1cc(C(=O)OCCN(CC)CC)ccc1N,inactive
2,COC(=O)CSc1cc(N=c2sc(=O)n3n2CCCC3)c(F)cc1Cl,inactive
3,NC(=S)N/N=C/c1cccnc1,inactive
4,CC(C)(C)c1ccc(S)cc1,inactive
5,CCCCCCCCCC=O,inactive
6,CC(C)(C)c1cc(O)c(C(C)(C)C)cc1O,inactive
7,Cn1sccc1=O,inactive
8,CCN(CC)C(C)=O,inactive
9,CCOC(=O)CC(C)C,inactive
10,CCOc1cc(OCC)c(C(=O)CCC(=O)O)cc1OCC,inactive
11,OC(CCN1CCCCC1)(c1ccccc1)C1CCCCC1 (stereo not given),inactive
12,CN1CCN(C2=Nc3ccccc3Sc3ccc(Cl)cc32)CC1,inactive
13,CCN(CC)CCc1nc(-c2ccccc2)no1,inactive
14,O=C(/C=C/c1ccc(O)c(O)c1)O[C@@H]1C[C@](O)(C(=O)O)C[C@@H](O)[C@H]1O,inactive
15,CC(=O)O[C@@H]1C(=O)O[C@@H]2[C@H]1OC(=O)[C@@H]2OC(C)=O,inactive
16,Cc1ccc(C(C)c2ccc(C)c(C)c2)cc1C,inactive
17,N#CCCNCCC#N,inactive
18,CCN(CC)C(C)CN1c2ccccc2Sc2ccccc21 (stereo not given),inactive
19,COc1ccc(OC)c(OC)c1,inactive
20,O=CNc1ccccc1,inactive
